Compound activity: PubChem, National Center for Advancing Translational Sciences (NCATS)
JMJD2E inh: JMJD2E (human) inhibition; JMJD2E catalytic domain, FDH-coupled NADH fluorescence (FDH is formaldehyde dehydrogenase); Potency, µM (doses to about 57.1 µM), without a hit: at the top dose activity change, negative = inhibition, hits mostly inhibitors; hit rate 1.6% among 230,000; B2RXH2;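 note: 0% = wells with enzyme and -100% = buffer wells without enzyme; nearly all actives have a fitted effect of over 50% in size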
Tau FP inhib: tau fibrillization inhibition (FP); P10636; K18 P301L tau heparin fibrillization, Alexa594 FP, 6 h; Potency, µM (titrated, usually from 57.7 µM), for inactives: at the highest dose activity, negative = inhibition, most hits filed as inhibitors; hit rate 0.39% among 280,000; AID 1468; active = well fitted curve in the direction sought with a large enough effect; inconclusive = small, poorly fitted or top-dose-only effect, or another doubt; inactive = no such curve, though single readings can be large; an effect the other way counts as inactive or inconclusive; note: nearly all actives have a fitted effect of over 55% in size
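Compound effects on tau fibrillization are measured by Alexa 594 fluorescence polarization (ex 555, em 632 nm). K18 P301L tau is used at 15 uM with 0.24 uM labeled tracer, and 20 uM heparin induces aggregation over 6 hr at 37 C.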
Tau ThT inhib: blocks human tau fibril formation measured by thioflavin T. hit rate 2.1% among 270,000. P10636. Potency, µM (doses to about 57.4 µM), for the others: top-dose activity, negative = inhibition, usual class: inhibitors. recombinant tau K18 P301L, heparin-induced fibrillization, ThT fluorescence; active = well fitted curve in the direction sought with a large enough effect; inconclusive = small, poorly fitted or top-dose-only effect, or another doubt; inactive = no such curve, though single readings can be large; an effect the other way counts as inactive or inconclusive; note: nearly all actives have a fitted effect of over 55% in size
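Aggregation was driven by heparin (20 uM final) acting on recombinant tau […] bearing P301L in 100 mM sodium acetate pH 7; fibrils were detected with Thioflavin T.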
ALDH1A1 inh: inhibitors of human aldehyde dehydrogenase 1A1 | AID 1030 | Purified ALDH1A1, NADH fluorescence, propionaldehyde substrate | hit rate 7.3% among 220,000 | P00352 | Potency, µM (series often up to 75.3 µM), inactives show at the highest dose activity, negative = inhibition, actives largely listed as inhibitors;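 note: plate controls were no enzyme wells and a reference inhibitor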
Target sequence (P00352 whole entry, looked up): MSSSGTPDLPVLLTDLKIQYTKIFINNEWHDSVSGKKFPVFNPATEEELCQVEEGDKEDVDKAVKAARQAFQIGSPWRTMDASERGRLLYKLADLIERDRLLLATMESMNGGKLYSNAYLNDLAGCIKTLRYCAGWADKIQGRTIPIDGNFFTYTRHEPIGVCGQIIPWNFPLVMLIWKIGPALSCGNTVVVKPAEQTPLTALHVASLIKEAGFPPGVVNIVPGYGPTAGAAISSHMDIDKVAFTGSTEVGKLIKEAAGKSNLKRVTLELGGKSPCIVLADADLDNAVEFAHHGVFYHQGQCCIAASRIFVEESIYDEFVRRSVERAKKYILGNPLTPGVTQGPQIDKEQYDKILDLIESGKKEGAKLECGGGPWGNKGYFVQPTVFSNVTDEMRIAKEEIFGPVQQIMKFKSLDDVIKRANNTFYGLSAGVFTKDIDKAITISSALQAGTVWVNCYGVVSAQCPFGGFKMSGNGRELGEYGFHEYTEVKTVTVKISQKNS
Tau fluor cs: counter-screen for tau fibril formation inhibitors. hit rate 0.93% among 280,000. Potency, µM (series often up to 57.7 µM), without a hit: at the top dose activity change, negative = decrease. tau K18 P301L (four-repeat tau fragment) Alexa594 fluorescence, heparin fibrillization. AID 1463; active = well fitted curve in the direction sought with a large enough effect; inconclusive = small, poorly fitted or top-dose-only effect, or another doubt; inactive = no such curve, though single readings can be large; an effect the other way counts as inactive or inconclusive; note: nearly all actives have a fitted effect of over 55% in size
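Human K18 P301L tau (15 uM unlabeled plus 0.24 uM Alexa 594-labeled, final) in 100 mM sodium acetate pH 7 was mixed with compound and 20 uM heparin and incubated 6 hr at 37 C.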
HPGD block: inhibitors of human 15-hydroxyprostaglandin dehydrogenase (HPGD). P15428. purified HPGD, NADH fluorescence kinetic, PGE2 substrate. Potency, µM, for the others: at the highest dose activity change, negative = inhibition, usual class: inhibitors. hit rate 4.3% among 150,000. AID 894
Target sequence (P15428 whole entry, looked up): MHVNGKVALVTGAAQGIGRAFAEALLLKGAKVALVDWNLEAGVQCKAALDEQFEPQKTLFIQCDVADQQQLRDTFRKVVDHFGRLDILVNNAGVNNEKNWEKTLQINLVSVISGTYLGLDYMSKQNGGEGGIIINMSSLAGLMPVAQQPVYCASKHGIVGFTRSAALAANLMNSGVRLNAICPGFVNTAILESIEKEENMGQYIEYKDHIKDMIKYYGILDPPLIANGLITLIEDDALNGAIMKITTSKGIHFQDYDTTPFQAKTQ
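20 nM HPGD preincubated 15 min at room temperature with compound in 50 mM Tris-HCl pH 8, 0.01% Tween 20. Started with 1 mM NAD+ and 30 uM prostaglandin E2; NADH fluorescence (360/450 nm) read 5 times over 30-s intervals, last minus first.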
* marks the source's active call; other numbers are inactive results; ? = inconclusive; nt = no result shown; [ ] = remark or other dose. A selection: hits, their analogues and other compounds. The true share with any hit is near 9.9%. Unless noted, calls come from the whole dose curve; as a rule, active = well fitted inhibition curve with a large enough effect (not every such curve was filed as active); inconclusive = small, poorly fitted or top-dose-only effect, or another doubt; inactive = no such curve, though single readings can be large or run the other way. Unless noted, % is set by controls: 0 for no effect and ±100 for the full control effect; potency is the fitted concentration of half-maximal effect.

SMILES	JMJD2E inh	Tau FP inhib	Tau ThT inhib	ALDH1A1 inh	Tau fluor cs	HPGD block
O=C(c1ccco1)N1CCC2(CC1)CCN(c1ccncc1)CC2	nt	nt	nt	7.08µM*	nt	-7.9%
Cc1ccc(OCCSc2nc3ncnc(N)c3[nH]2)cc1	1.8%	1.3%	-5.1%	7.4%	-3.1%	nt
CCn1c(C)nc2cc(C(=O)NNC(=S)NC(=O)c3ccc(OC)cc3)ccc21	-68.8%	4.6%	?	-10.9%	-3.4%	nt
Cc1c(N=C2N=C(NC(=O)c3ccc(F)cc3)c3ccccc32)c(=O)n(-c2ccccc2)n1C	8.9%	-8.6%	?	?	-27.1%	nt
CC(/C=N/n1c(-c2ccc(C)cc2)n[nH]c1=S)=C\c1ccco1	-1.5%	-4.0%	-15.2%	?	-21.3%	2.51µM*
C[C@@H](C(=O)Nc1ccc2ccccc2c1)[C@@H]1C[C@@]1(C)[C@@H](NC(=O)c1ccncc1Cl)c1ccccc1	-6.0%	-6.4%	-7.4%	-0.5%	-13.2%	-11.7%
Nc1nc(N)c(S(=O)(=O)c2ccccc2)c(Nc2ccc(F)cc2)n1	nt	?	-0.4%	nt	?	nt
COc1ccc(CN(C(=O)c2ccc(-c3ccccc3)[nH]2)C(C(=O)NCC2CCCO2)c2ccc(C)o2)cc1 (stereo not given)	?	2.2%	?	10µM*	-12.8%	?
O=C(Nc1cccc(Cl)c1)c1cccc(Oc2ccc([N+](=O)[O-])cc2Cl)c1	0.5%	0.7%	-9.5%	10µM*	?	-4.4%
CCC(C)Nc1nc(Cl)nc(N(C#N)CN2C(=O)c3ccccc3S2(=O)=O)n1 (stereo not given)	14.4%	?	?	12.6µM*	-14.7%	nt
O=C(CSC1=Nc2ccccc2C2=NC(Cc3ccccc3)C(=O)N12)Nc1ccccc1F (stereo not given)	nt	1.1%	-5.9%	nt	-4.2%	nt
CCc1nn(CC(=O)NCc2ccco2)c(=O)c2cc3c(OC)cccc3n12	nt	-4.3%	-3.6%	nt	-8.1%	nt
NNC(=O)c1ccc(Cn2cccn2)o1	6.6%	-4.6%	-11.3%	nt	-13.5%	nt
Cc1csc2ncc(C(=O)Nc3ccc4c(c3)OCCO4)c(=O)n12	-0.5%	1.7%	6.2%	8.91µM*	5.3%	99.5%
O=C(CCn1nnc2ccccc21)Nc1nnc(Cc2ccccc2)s1	1.7%	-18.2%	?	?	-24.9%	31.6µM*
Cc1ccc(-c2csc(NC(=O)c3cccc(N4C(=O)CCC4=O)c3)n2)o1	-22.6%	7.0%	-15.4%	3.55µM*	-13.2%	?
c1ccc(-c2csc3nnc(SCc4ccc5c(c4)OCO5)n23)cc1	-19.0%	-0.9%	-5.7%	?	-5.2%	22.4µM*
O=c1c(Cc2c(F)cccc2Cl)c(O)ccn1Cc1ccc2c(c1)OCO2	-7.0%	4.6%	-6.7%	7.94µM*	-6.3%	nt
O=C(COc1ccc(Cl)cc1)Nc1cnn(Cc2c(Cl)cccc2Cl)c1	14.5%	-14.3%	-4.7%	?	-19.7%	-9.4%
Cc1ccc(NC(=O)c2ccc(-c3nn(C)c(=O)c4ccccc34)cc2)c(C)c1	-4.0%	-3.9%	?	8.91µM*	-19.7%	12.6µM*
Cc1ccc(S(=O)(=O)N(CC(=O)N/N=C/c2ccccc2C(=O)O)c2cc(Cl)cc(Cl)c2)cc1	4.2%	4.5%	?	4.3%	-4.6%	nt
COc1ccc(C(=O)Nc2sc(C(=O)N(C)C)c(C)c2C#N)cc1[N+](=O)[O-]	-9.9%	10.4%	-15.1%	?	-5.0%	-25.7%
O=C(COC(=O)CN1C(=O)C(=O)c2ccccc21)OCN1C(=O)c2ccccc2C1=O	8.0%	1.6%	-9.3%	0.0891µM*	7.1%	-26.1%
Cc1ccc(C)c(Cn2c3ccccc3c3cnn(CC(=O)NC(C)c4ccccc4)c(=O)c32)c1 (stereo not given)	nt	3.7%	4.4%	nt	0.4%	nt
CCOc1nc(-c2ccccc2)ccc1-c1noc(-c2ccc(C)cc2)n1	nt	-6.8%	-9.9%	nt	-10.6%	nt
SMILES	JMJD2E inh	Tau FP inhib	Tau ThT inhib	ALDH1A1 inh	Tau fluor cs	HPGD block
CC(C)(C)c1ccc(C(=O)NCCc2csc3nc(-c4ccccc4F)nn23)cc1	nt	11.1%	-7.2%	nt	-20.5%	nt
O=S(=O)(c1cnc(Cl)c(Br)c1)N1CCCCCC1	7.4%	-6.4%	?	8.91µM*	-4.7%	-14.9%
CCCNC(=O)NC(=O)COC(=O)c1ccc(OC)c(S(=O)(=O)N2CCCc3ccccc32)c1	-6.9%	-8.3%	-13.6%	-4.6%	?	-3.9%
Cc1ccc(C)n1Cc1ccc(C(=O)O)cc1	4.47µM*	?	?	?	-13.1%	-21.2%
Oc1ccc(N=Nc2cccc(C(F)(F)F)c2)cc1C=Nc1ccc(N2CCOCC2)cc1	-29.4%	8.6%	?	?	-7.8%	?
COc1ccc(-n2c(C)nc3cc(C(=O)NCc4ccco4)ccc32)cc1	-9.9%	-6.8%	-5.5%	?	-4.2%	8.91µM*
O=C(/C=C/c1ccc(-c2ccccc2)o1)c1ccccc1	-0.4%	1.7%	5.6%	11.5%	-0.5%	3.55µM*
CC1=C(c2ccc(C)c(C)c2)S(=O)(=O)N=C1N1CCC(C(=O)NCCc2ccc(Cl)cc2)CC1	nt	-6.5%	?	nt	-15.2%	nt
CCOc1ccc(Br)cc1S(=O)(=O)NCc1ccc(S(N)(=O)=O)cc1	-19.7%	4.9%	9.4%	18.3%	5.9%	nt
Cc1ccc(N=Nc2c(N)n(-c3ccccc3)[nH]c2=O)cc1	-2.4%	-2.2%	3.16µM*	-8.8%	10µM*[quencher]	3.3%
Cc1noc(C)c1-c1nc(N2CCOCC2)c2ccccc2n1	-5.6%	-11.4%	8.6%	?	-2.2%	25.1µM*
COC(=O)c1ccccc1S(=O)(=O)N1CCc2nc(-c3ccc(OC)cc3C)c3c(c2C1)CO[C@@H](c1ccccc1)C3	-1.9%[11.4 µM]	7.4%[11.6 µM]	12.1%[11.5 µM]	3.98µM*	2.5%[11.6 µM]	-1.9%
O=[N+]([O-])c1cc(C2Nc3cccc4cccc(c34)N2)ccc1Cl	?	?	17.8µM*	-2.8%	17.8µM*[quencher]	-9.6%
O=C(CCS(=O)(=O)c1ccc(Br)s1)Nc1c(F)cccc1F	nt	-4.9%	-3.8%	nt	-8.8%	nt
COc1cccc(/C=C/C(=O)Nc2ccc(N3CCOCC3)cc2)c1OC	-8.2%	1.6%	5.62µM*	nt	?	nt
O=C(c1cccc(Br)c1)N1CCN(C(=O)c2cccc(Br)c2)CC1	6.4%	2.5%	-4.9%	15.8µM*	0.3%	-3.5%
